# Data taken from PubChem BioAssay AID602376 (Johns Hopkins Ion Channel Center, 2012).
# Potency and affinity values are given separately. Inconclusive results are not listed. Values without a mark were called inactive.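 How the source made its calls: active means raises choline transporter activity at one or more tested doses and gives a fitted dose-response curve; inconclusive means no clear call, values can overlap the other calls; inactive means no choline transporter activation at any dose, or no curve.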
# Target: High affinity choline transporter 1 (Homo sapiens) (UniProt Q9GZV3)
# Experiment: CHT activators, dose response, cell-based, 10-point CRC, membrane potential dye (AID 602376)
# Conditions: HEK293-CHT, choline-induced membrane potential dye, cells express CHT LV-AA mutant; series mostly up to 67 µM; percent activation: at the top concentration
# Chain of High affinity choline transporter 1 (Homo sapiens) (Q9GZV3 whole entry, looked up): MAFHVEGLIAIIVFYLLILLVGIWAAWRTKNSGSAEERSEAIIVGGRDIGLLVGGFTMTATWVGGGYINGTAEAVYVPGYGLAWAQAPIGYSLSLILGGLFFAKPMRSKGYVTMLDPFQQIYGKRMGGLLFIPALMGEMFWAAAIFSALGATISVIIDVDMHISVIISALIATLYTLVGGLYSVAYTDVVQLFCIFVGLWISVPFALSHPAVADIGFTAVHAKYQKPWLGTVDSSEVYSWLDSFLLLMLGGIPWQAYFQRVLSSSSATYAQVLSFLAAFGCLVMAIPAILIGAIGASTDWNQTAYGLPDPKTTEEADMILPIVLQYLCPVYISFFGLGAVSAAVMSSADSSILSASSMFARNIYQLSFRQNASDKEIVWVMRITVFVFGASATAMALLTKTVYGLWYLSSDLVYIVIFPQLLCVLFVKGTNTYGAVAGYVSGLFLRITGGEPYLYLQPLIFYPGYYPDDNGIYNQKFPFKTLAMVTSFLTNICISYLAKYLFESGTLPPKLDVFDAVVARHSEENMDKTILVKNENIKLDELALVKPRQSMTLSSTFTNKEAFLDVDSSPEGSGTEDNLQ
row,SMILES,percent activation
1,COc1ccccc1C1CC(c2ccc(Cl)cc2)Nc2ncnn21 (centres undefined),65.7%
2,O=C(NCC(c1ccco1)N1CCCC1)c1ccccc1Sc1ccc(C(F)(F)F)cc1[N+](=O)[O-] (centres undefined),51.3%
3,CCc1ccc(CN(C)C(=O)CCc2nc3ccccc3n(-c3ccc(OC)cc3)c2=O)cc1,88.1%
4,CC(C)(C)N(NC(=O)c1ccccc1)C(=O)c1cccc(C(=O)N(NC(=O)c2ccccc2)C(C)(C)C)c1,24.3%
5,COc1ccccc1N(C(=O)c1ccco1)C(C(=O)NC1CCCC1)c1cccs1 (centres undefined),49.6%
6,C=CCN1C(c2ccc(OCC)cc2)=CS/C1=C(\C#N)c1nnc2n1CCCCC2,94.7%
7,O=C1CCC(C(=O)N(Cc2cccs2)C2(C(=O)NC3CCCCC3)CCCCC2)N1 (centres undefined),73.7%
8,CCOC(=O)C1(Cc2ccccc2C(F)(F)F)CCN(Cc2ccon2)CC1,63.5%
9,COC(=O)c1sc(NC(=O)C(C)c2ccccc2)nc1C (centres undefined),22.6%
10,COC(=O)c1ccccc1NC(=O)CN1CCN(C23CC4CC(CC(C4)C2)C3)CC1,74.9%
11,O=C(COC(=O)c1c2c(nc3ccccc13)CCCCC2)NCc1ccc2c(c1)OCO2,66.1%
12,CCOC(=O)C[C@H]1c2ccccc2S(=O)(=O)N1Cc1cccc(C(F)(F)F)c1,72.8%
13,O=C(COc1ccccc1)NCC(c1ccco1)N1CCN(c2ccc(F)cc2)CC1 (centres undefined),65.2%
14,COc1ccc(C(=O)c2coc3ccc(O)c(CN4CCOCC4)c23)cc1,48.5%
15,O=C(NC1CCCC1)C(c1ccsc1)N(Cc1ccco1)C(=O)Cc1cccs1 (centres undefined),71.2%
16,COc1ccc(-c2csc3nc(C)nc(N4CCCCC4)c23)cc1OC,54.9%
17,CCCCn1c(N)c(N(CCOC)C(=O)c2ccc(COc3ccccc3)o2)c(=O)[nH]c1=O,56.5%
18,N#Cc1c(N)oc(-c2ccco2)c1-c1ccco1,29.4%
19,Cn1c(=O)c2c(nc(CN3CCN(c4cccc(Cl)c4)CC3)n2CCc2ccccc2)n(C)c1=O,72.6%
20,CCc1ccc(OCC(=O)N/N=C/c2cc([N+](=O)[O-])ccc2N2CCOCC2)cc1,61.9%
21,Cc1noc(C)c1CSc1nc2ccccc2c(=O)n1-c1ccccc1,78.5%
22,CCc1ccc(C(O)(CNCc2ccccc2)c2ccccc2)cc1 (centres undefined),153%
23,CC(Sc1nnc(-c2ccc(Cl)cc2Cl)n1Cc1ccccc1)C(=O)Nc1nccs1 (centres undefined),59.2%
24,CCOc1cc(-c2sc(Nc3cc(C)ccc3OC)n[n+]2-c2ccccc2)ccc1OC,77.7%
